Reference: PubChem BioAssay AID1159580 (chemical genetic matrix, 2015)
Values joined by “and” are separate entries in the source; they are usually repeats but may differ in a detail not shown here. Equal entries are not always repeated. Among all 5,500 compounds or so, about 2,000 (36%) were called active. Roughly 18% stayed inconclusive and do not appear here. No stated cut-off is given here; in the data, active means normalized growth mostly below about 0.91 (no sharp cut-off); inconclusive means no clear call, values can overlap the other calls; inactive means mostly above about 0.92. The list shows a part of the results.

Experiment: chemical genetic growth profiling, strain panel (AID 1159580);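 further: tested at 20 µM; growth read once vehicle control cultures reached saturation at 30 °C; 1 = growth at the plate median or of vehicle wells; lower values mean less growth of the strain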
Conditions: growth OD

Measured: normalized growth

NCCCC(=O)O
inactive: S. cerevisiae deletion strains, locus YAL013W, strain DEP1, hits give low values 1 and 0.982 | S. cerevisiae deletion strains, locus YAL040C, strain CLN3, hits give low values 0.965 | S. cerevisiae deletion strains, locus YBR021W, strain FUR4, hits give low values 1.01 | S. cerevisiae deletion strains, locus YBR229C, strain ROT2, hits give low values 1.01 | S. cerevisiae deletion strains, locus YCL029C, strain bik1, hits give low values 1.04 | S. cerevisiae deletion strains, locus YDL035C, strain GPR1, hits give low values 1.01 | S. cerevisiae deletion strains, locus YDL074C, strain BRE1, hits give low values 1.01 | S. cerevisiae deletion strains, locus YDL101C, strain DUN1, hits give low values 1.01 | S. cerevisiae deletion strains, locus YDL134C, strain PPH21, hits give low values 1.01 | S. cerevisiae deletion strains, locus YDL185W, strain tfp1, hits give low values 1.01 | S. cerevisiae deletion strains, locus YDL192W, strain arf1, hits give low values 1.02 | S. cerevisiae deletion strains, locus YDR101C, strain arx1, hits give low values 1.03 | S. cerevisiae deletion strains, locus YDR150W, strain NUM1, hits give low values 1.01 | S. cerevisiae deletion strains, locus YDR162C, strain NBP2, hits give low values 1 | S. cerevisiae deletion strains, locus YDR318W, strain mcm21, hits give low values 1.02 | S. cerevisiae deletion strains, locus YDR363W, strain ESC2, hits give low values 1.02 | S. cerevisiae deletion strains, locus YDR388W, hits give low values 1.02 | S. cerevisiae deletion strains, locus YDR502C, strain sam2, hits give low values 1.03 | S. cerevisiae deletion strains, locus YEL061C, strain CIN8, hits give low values 1 | S. cerevisiae deletion strains, locus YER002W, strain NOP16, hits give low values 0.993 | S. cerevisiae deletion strains, locus YER110C, hits give low values 1.04 | S. cerevisiae deletion strains, locus YER155C, strain BEM2, hits give low values 1.01 | S. cerevisiae deletion strains, locus YER167W, strain BCK2, hits give low values 1.01 | S. cerevisiae deletion strains, locus YGL078C, strain dbp3, hits give low values 1.03 | S. cerevisiae deletion strains, locus YGL086W, strain mad1, hits give low values 1.02 | S. cerevisiae deletion strains, locus YGL248W, strain PDE1, hits give low values 1.01 | S. cerevisiae deletion strains, locus YGR078C, strain PAC10, hits give low values 1.01 | S. cerevisiae deletion strains, locus YGR135W, strain pre9, hits give low values 1.04 | S. cerevisiae deletion strains, locus YGR229C, strain SMI1, hits give low values 1.03 and 0.998 | S. cerevisiae deletion strains, locus YGR252W, strain gcn5, hits give low values 1.07 | S. cerevisiae deletion strains, locus YHR030C, strain SLT2, hits give low values 1.01 | S. cerevisiae deletion strains, locus YHR079C, strain IRE1 (second series), hits give low values 1.02 | S. cerevisiae deletion strains, locus YHR079C, strain IRE1, hits give low values 0.994 | S. cerevisiae deletion strains, locus YHR094C, strain hxt1, hits give low values 1.02 | S. cerevisiae deletion strains, locus YHR129C, strain ARP1, hits give low values 1 | S. cerevisiae deletion strains, locus YHR200W, strain rpn10, hits give low values 1.02 | S. cerevisiae deletion strains, locus YIL066C, strain RNR3, hits give low values 1.01 | S. cerevisiae deletion strains, locus YIL073C, strain SPO22, hits give low values 1.06 | S. cerevisiae deletion strains, locus YIL125W, strain kgd1, hits give low values 1.02 | S. cerevisiae deletion strains, locus YIR030C, strain dcg1, hits give low values 1.04 | S. cerevisiae deletion strains, locus YJL095W, strain BCK1, hits give low values 1.01 and 0.999 | S. cerevisiae deletion strains, locus YJL134W, strain LCB3, hits give low values 1.01 | S. cerevisiae deletion strains, locus YJL168C, strain set2, hits give low values 1.03 | S. cerevisiae deletion strains, locus YJL187C, strain SWE1 (second series), hits give low values 1.01 | S. cerevisiae deletion strains, locus YJR043C, strain POL32, hits give low values 1 | S. cerevisiae deletion strains, locus YJR066W, strain TOR1, hits give low values 0.949 | S. cerevisiae deletion strains, locus YJR075W, strain HOC1, hits give low values 1.01 | S. cerevisiae deletion strains, locus YKL009W, strain mrt4, hits give low values 0.999 | S. cerevisiae deletion strains, locus YKL068W, hits give low values 1.01 | S. cerevisiae deletion strains, locus YKL085W, strain MDH1 (second series), hits give low values 1 | S. cerevisiae deletion strains, locus YKL085W, strain MDH1, hits give low values 1 | S. cerevisiae deletion strains, locus YKL190W, strain CNB1, hits give low values 1 | S. cerevisiae deletion strains, locus YKR001C, strain vps1, hits give low values 1.03 | S. cerevisiae deletion strains, locus YLR039C, strain RIC1, hits give low values 0.999 | S. cerevisiae deletion strains, locus YLR058C, strain SHM2, hits give low values 1.01 | S. cerevisiae deletion strains, locus YLR102C, strain apc9, hits give low values 1.03 | S. cerevisiae deletion strains, locus YLR113W, strain HOG1, hits give low values 0.996 | S. cerevisiae deletion strains, locus YLR262C, strain YPT6, hits give low values 1 | S. cerevisiae deletion strains, locus YLR268W, strain sec22, hits give low values 1.03 | S. cerevisiae deletion strains, locus YLR330W, strain CHS5, hits give low values 1 | S. cerevisiae deletion strains, locus YLR342W, strain FKS1 (second series), hits give low values 0.994 | S. cerevisiae deletion strains, locus YLR371W, strain rom2, hits give low values 1.03 | S. cerevisiae deletion strains, locus YLR418C, strain cdc73, hits give low values 1.08 | S. cerevisiae deletion strains, locus YML016C, strain PPZ1, hits give low values 1.01 | S. cerevisiae deletion strains, locus YML032C, strain rad52, hits give low values 1.04 | S. cerevisiae deletion strains, locus YML124C, strain tub3, hits give low values 1.03 | S. cerevisiae deletion strains, locus YMR078C, strain ctf18, hits give low values 1.03 | S. cerevisiae deletion strains, locus YMR223W, strain ubp8, hits give low values 1.02 | S. cerevisiae deletion strains, locus YMR263W, strain SAP30, hits give low values 1.01 | S. cerevisiae deletion strains, locus YMR307W, strain GAS1, hits give low values 1.02 | S. cerevisiae deletion strains, locus YNL067W, strain RPL9B, hits give low values 1.01 | S. cerevisiae deletion strains, locus YNL128W, strain TEP1, hits give low values 1.02 and 0.979 | S. cerevisiae deletion strains, locus YNL153C, strain GIM3, hits give low values 1.01 | S. cerevisiae deletion strains, locus YNL175C, strain NOP13, hits give low values 0.995 | S. cerevisiae deletion strains, locus YNL183C, strain NPR1, hits give low values 0.918 | S. cerevisiae deletion strains, locus YNL197C, strain WHI3, hits give low values 0.975 | S. cerevisiae deletion strains, locus YNL224C, strain SQS1, hits give low values 1.02 | S. cerevisiae deletion strains, locus YNL233W, strain BNI4, hits give low values 1 | S. cerevisiae deletion strains, locus YNL250W, strain rad50, hits give low values 1.03 | S. cerevisiae deletion strains, locus YNL271C, strain bni1, hits give low values 1.03 | S. cerevisiae deletion strains, locus YNL298W, strain CLA4, hits give low values 1.05 | S. cerevisiae deletion strains, locus YNL307C, strain MCK1, hits give low values 1.03 | S. cerevisiae deletion strains, locus YNL322C, strain KRE1, hits give low values 1.01 and 0.99 | S. cerevisiae deletion strains, locus YNR052C, strain pop2, hits give low values 1.02 | S. cerevisiae deletion strains, locus YOL006C, strain TOP1, hits give low values 1.03 | S. cerevisiae deletion strains, locus YOL012C, strain htz1 1.29 | S. cerevisiae deletion strains, locus YOL147C, strain pex11, hits give low values 1.04 | S. cerevisiae deletion strains, locus YOR061W, strain CKA2, hits give low values 1.01 | S. cerevisiae deletion strains, locus YOR069W, strain VPS5, hits give low values 1 | S. cerevisiae deletion strains, locus YOR083W, strain WHI5 (second series), hits give low values 0.99 | S. cerevisiae deletion strains, locus YOR136W, strain idh2, hits give low values 1.02 | S. cerevisiae deletion strains, locus YOR144C, strain elg1, hits give low values 1.03 | S. cerevisiae deletion strains, locus YOR184W, strain ser1, hits give low values 1.03 | S. cerevisiae deletion strains, locus YOR231W, strain MKK1, hits give low values 1 | S. cerevisiae deletion strains, locus YOR316C, strain cot1, hits give low values 1.03 | S. cerevisiae deletion strains, locus YPL055C, strain LGE1, hits give low values 1.03 | S. cerevisiae deletion strains, locus YPL241C, strain CIN2, hits give low values 0.999 | S. cerevisiae deletion strains, locus YPL256C, strain CLN2, hits give low values 0.985 | S. cerevisiae deletion strains, locus YPR119W, strain clb2, hits give low values 1.02 | S. cerevisiae deletion strains, locus YPR141C, strain kar3, hits give low values 1.02 | S. cerevisiae deletion strains, locus YPR163C, strain tif3, hits give low values 1.04 | S. cerevisiae deletion strains, locus YPR167C, strain met16, hits give low values 1.02 | S. cerevisiae deletion strains, strain wtn01, hits give low values 1.03 | S. cerevisiae strains, strain wild type, hits give low values 1.01
